From PubChem BioAssay AID720537 (National Center for Advancing Translational Sciences (NCATS), 2013)
Out of some 1,600 compounds screened, about 55 (3%) were called active. Another 10% or so got no clear call; they are omitted. Calls follow the shape of the dose curve; as a rule, active = well fitted inhibition curve with a large enough effect; inconclusive = small, poorly fitted or top-dose-only effect; inactive = no such curve, though single readings can be large or run the other way. The list is a sample of the results.

assay: qHTS for Inhibitors of TGF-b: Hit Validation in HepG2 Cells using COP promoter; conditions: HepG2 COP-GFP TGF-b reporter, GFP fluorescence, 18 h, cells stimulated by added recombinant TGF-beta; series mostly up to 46.1 µM; activity, negative = inhibition: at the top concentration; also: nearly all actives have a fitted effect of over 70% in size
Excerpt: TGF-b is a main component in the TGF-b signaling pathway which plays diverse roles in cellular and development pathways. TGF-b is the mediated by the transcription factors Smads. Although the Smad-dependent pathway is the primary canonical TGF-b signaling node, TGF-b1 can also activate alternative signaling pathways, including those involving MAPK (ERK, JNK and p38). This interaction may mediate or enhance Smad-dependent responses, or can exert Smad-independent effects. The complexity of this signaling cascade allows the TGF-b superfamily to perform unique, overlapping or redundant functions. We believe that targeting the TGF-beta pathway at the Smad-transcription factor level may eliminate the consequences of disrupting the entire pathway and offer specificity without affecting other signaling pathways. Smad3 is the primary transducer of TGF-b's signals and Smad3 regulates many functions attributed to TGF-b signaling. We hypothesize that Smad3 inhibitors will selectively eliminate Smad3-specific TGF-beta signals without undesired off-target effects. We aim to identify Smad3-small molecule antagonists using a quantitative high throughput screening (qHTS) approach. A high-throughput assay was developed to screen the NIH Molecular Libraries Small Molecule Repository (MLSMR). This is a cell based assay, where TGF-b is tagged with GFP. This assays tests the hits identified from the primary screen in HepG2 cells, but using a cop promoter rather than a caga promoter. True actives from the primary screen will also be active in this assay. NIH Chemical Genomics Center [NCGC] NIH Molecular Libraries Probe Centers Network [MLPCN] MLPCN Grant: MH087449 Assay Submitter (PI): Sushil Rane, National Institute of Diabetes and Kidney Diseases
Suspensions of trypsinized HEPG2 COP-GFP cells were dispensed into white, tissue culture-treated, solid 1536-well plates at 5uL/well (1000 cells/well final concentration) in DMEM medium supplemented with 1% FBS. Plates were incubated at 37 degrees C for 2 hours, after which 23 nL of compounds or DMSO were delivered to each well using a pin tool. One uL of recombinant TGF-beta in DMEM (1% FBS) was then dispensed (500 pg/mL final concentration), and plates were incubated at 37 degrees C for 18 hours. The plates were measured on an Acumen eX3 Explorer plate reader for GFP fluorescence (ex488/em500-530). GFP values were calculated by determining the mean GFP fluorescence of individual cells, and compiling these values for each well to determine a total well GFP signal. The %Activity was determined from the corrected fluorescence values. A titration of the known TGF-B inhibitor SB431542 was included to monitor plate performance, while unstimulated HEPG2 (-TGF-B) control wells were used to normalize %Activity of identified inhibitors; unstimulated wells corresponded to 100%Activity (full inhibition), while stimulated cell controls (+DMSO) were used to normalize 0%Activity (no inhibition). Concentration-response curves were fitted to the signals arising from the resulting fluorescence. The concentration-effect curves were then classified based on curve quality (r2), response magnitude and degree of measured activity, and compounds were subsequently categorized based on their curve class.
Potency is read from the fitted curve at half-maximal effect.

| SMILES | Potency | activity, negative = inhibition |
| --- | --- | --- |
| O=C(Nc1ccc(Cl)cc1)Nc1nnc(/C=C/c2ccccc2)s1 | – | -2.14% (inactive) |
| Cc1ccc(S(=O)(=O)Nc2ccc3c(c2)C(=O)N([C@H](C)CO)C[C@@H](C)[C@@H](CN(C)C(=O)Nc2cccc4ccccc24)O3)cc1 | – | -0.193% (inactive) |
| CC1CCc2c(nc3ncnn3c2Nc2ccc(OC(F)(F)F)cc2)C1 (stereo not given) | – | 2.87% (inactive) |
| O=[N+]([O-])c1ccccc1S(=O)(=O)Nc1cccc2cccnc12 | – | 35.7% (inactive) |
| COc1ccccc1CSc1ncc(-c2ccc([N+](=O)[O-])cc2)[nH]1 | – | 54.3% (inactive) |
| CCOc1ccc(CCN2C(=S)N([C@@H](CC(C)C)CN3CCC[C@@H]3CN3C(=S)NC[C@@H]3Cc3ccc(O)cc3)C[C@@H]2CC(C)C)cc1 | – | 25.5% (inactive) |
| COc1ccc(C(=O)c2c3ccc([N+](=O)[O-])cc3[n+]([O-])n2CCCN)cc1 | – | 91% (inactive) |
| Cc1cccc(NS(=O)(=O)c2ccc(-c3cnc(C4CC4)o3)cc2)c1 | – | 55.2% (inactive) |
| Cc1nn(-c2ccccc2)c(C)c1/C=N/NC(=O)CSc1nc2ccccc2c(=O)n1-c1ccccc1 | – | -7.84% (inactive) |
| CN(C)CCNC(=O)c1ccc(Cl)c2cc3ccccc3nc12 | – | -6.16% (inactive) |
| Cc1cc(C)cc(N(CC(=O)N2CC=C(c3ccccc3)CC2)S(=O)(=O)c2c(C)noc2C)c1 | – | 1.43% (inactive) |
| COc1ccc(C)cc1S(=O)(=O)N1CCN(S(=O)(=O)c2cc(C(=O)O)ccc2C)CC1 | – | -3.02% (inactive) |
| COc1ccc2nc(N3CCN(C(=O)c4ccc([N+](=O)[O-])o4)CC3)sc2c1 | – | -6.27% (inactive) |
| O=C(Nc1nnc(S(=O)(=O)N2CCCCCC2)s1)c1cccc(Br)c1 | – | 34.1% (inactive) |
| c1ccc2cc3c(NCCN4CCOCC4)ccnc3cc2c1 | – | 28.4% (inactive) |
| CC(=O)c1ccc(-c2cnc3c(NC=O)cc(-c4cccc(NS(C)(=O)=O)c4)cn23)cc1 | – | 35.4% (inactive) |
| CCCOc1ccccc1C1CC(=O)Nc2cc3c(cc21)OCO3 (stereo not given) | – | 1.95% (inactive) |
| CCCOc1ccc(F)cc1-c1cc(C(=O)Nc2ccc(F)c(Cl)c2)[nH]n1 | – | 52.1% (inactive) |
| CCN(CC)C(=O)C1=C(C)N(Cc2ccc(C(C)(C)C)cc2)C(=O)C(CC(=O)NCc2cccc3ccccc23)C1 (stereo not given) | – | 48.3% (inactive) |
| CCOc1ccc(NS(=O)(=O)c2ccc(C(=O)NC3CCN(Cc4ccccc4)CC3)cc2)cc1 | – | 61.9% (inactive) |
| COc1ccc(CNC(=O)C[C@H]2C[C@H](C(=O)N3CCOCC3)[C@@]3(CCC4CCCC4)c4[nH]c5ccc(Cl)cc5c4CCN3C2=O)cc1OC | – | 53.4% (inactive) |
| COc1ccc(-c2csc(NC3OC(=O)c4ccccc43)n2)cc1 (stereo not given) | – | 69.1% (inactive) |
| CN(C)c1nc(=Nc2cccc(Cl)c2)ss1 | – | 14.4% (inactive) |
| COC(=O)COc1cccc2c(=O)n(CC(=O)NCc3ccccc3)ccc12 | – | 5.12% (inactive) |

| SMILES | Potency | activity, negative = inhibition |
| --- | --- | --- |
| Cc1ccc(-c2nc3ccc(Br)cn3c2Cc2ccccc2C(F)(F)F)cc1 | – | 19.4% (inactive) |
| COc1cccc2sc(N(CCCN(C)C)C(=O)CCS(=O)(=O)c3ccccc3)nc12 | – | -68.6% (inactive) |
| O=C(/C(=C/c1cccc(Cl)c1)c1nc2ccccc2[nH]1)c1ccccc1 | – | 45.1% (inactive) |
| COc1c(C(C)C)oc2cc3oc(=O)ccc3cc12 | – | 67.8% (inactive) |
| Clc1cccc(Cc2c(-c3cccc(Cl)c3)nc3ccc(Cl)cn23)c1 | – | 18.8% (inactive) |
| Cc1ccc(S(=O)(=O)Nc2nc3ccccc3nc2N2CCc3ccccc3C2)cc1 | – | 0.702% (inactive) |
| c1ccc(-c2cn3c(n2)CCc2ccc4cccnc4c2-3)cc1 | – | 17.3% (inactive) |
| COc1cncc(-c2cnc3sc(NCCc4ccccn4)nn23)c1 | – | 21.5% (inactive) |
| O=C(Nc1ccc(C2CC2(Cl)Cl)cc1)c1cccc([N+](=O)[O-])c1 (stereo not given) | – | 18.1% (inactive) |
| CC(=NNC(=S)N1CCCCCC1)c1ccccn1 | – | 14.9% (inactive) |
| Cc1ccnc(NC(=O)C2CCN(S(=O)(=O)c3c(C)c(C)cc(C)c3C)CC2)c1 | – | 28.3% (inactive) |
| Cc1nc(/N=C(\N)NC(=O)NC2CCCCC2)nc2ccccc12 | – | 87% (inactive) |
| FC(F)(F)c1ccccc1Cc1c(-c2ccccc2)nc2c3ccccc3ccn12 | – | 10.2% (inactive) |
| COc1ccc(-c2onc(C)c2-c2ccc3c(c2)OCCO3)c(O)c1 | – | 42.4% (inactive) |
| Cc1oc2c(F)c(F)c(F)c(F)c2c1S(=O)(=O)Nc1cccc(C(F)(F)F)c1 | – | 54.8% (inactive) |
| Fc1cc(F)c2nc(Nc3nc4c(F)cccc4s3)sc2c1 | – | -4.89% (inactive) |
| Clc1ccc(Nc2nc(-c3cccs3)cs2)nc1 | – | 18.4% (inactive) |
| CC(=O)c1cccc(-c2cnc3c(NC=O)cc(-c4ccc(N(C)C)cc4)cn23)c1 | – | 0.802% (inactive) |
| Cn1c(=O)n(C)c2cc(S(=O)(=O)N3CCCc4ccccc43)ccc21 | – | 19% (inactive) |
| COc1ccc(CC(=O)Nc2ccccc2NC(=O)c2ccco2)cc1OC | – | 5.51% (inactive) |
| Cc1ccc(C)c(S(=O)(=O)N2CCN(CC(=O)Nc3ccc([N+](=O)[O-])cc3)CC2)c1 | – | 15.9% (inactive) |
| O=C(CCC(=O)N1CCN(S(=O)(=O)c2ccc(Cl)cc2)CC1)NCc1cccc(C(F)(F)F)c1 | – | 25.9% (inactive) |
| CN(C)C(=O)c1cccc(-c2cnc3sc(NCc4ccc5c(c4)OCO5)nn23)c1 | – | 14.9% (inactive) |
| Cc1ccc(CN2CC(N3CCC(Cc4ccccc4)CC3)CS2(=O)=O)cc1 (stereo not given) | – | 2.5% (inactive) |

| SMILES | Potency | activity, negative = inhibition |
| --- | --- | --- |
| COc1cc(NC(=O)COC(=O)c2ccc([N+](=O)[O-])s2)cc(OC)c1OC | – | 5.21% (inactive) |
| Cc1cccc(-c2nc(Nc3ccc(O)cc3)c3ccccc3n2)c1 | – | 75.3% (inactive) |
| COc1cc(/C=C2\Oc3ccc(C#Cc4ccc(O)cc4)cc3C2=O)cc(OC)c1 | – | 0.311% (inactive) |
| CN(C(=O)c1cccc(NC(=O)Cc2cccc([N+](=O)[O-])c2)c1)C1CCCCC1 | – | 13.5% (inactive) |
| CN(C)c1nc(N)nc(CSc2nnnn2-c2cccc3ccccc23)n1 | – | 47.2% (inactive) |
| CCCc1cc(-c2n[nH]c(=S)n2CC)c2ccccc2n1 | – | 3.17% (inactive) |
| Oc1c(CN2CCN(c3ccc(F)cc3)CC2)cc(Cl)c2cccnc12 | – | 14% (inactive) |
| CCOC(=O)C1=C(N)N(c2ccc(C)cc2)C2=C(C(=O)CCC2)C1c1cccs1 (stereo not given) | – | 22.7% (inactive) |
| COc1cc(NC(=O)c2ccccc2NS(=O)(=O)c2ccc(Cl)s2)cc(OC)c1 | – | 59.7% (inactive) |
| O=C(Nc1ccc(Br)cn1)c1ccc([N+](=O)[O-])o1 | – | 27% (inactive) |
| COc1cc(CC(=O)Nc2nc(-c3ccc(F)c(F)c3)cs2)cc(OC)c1OC | – | 25% (inactive) |
| Clc1ccc2c(c1)C1=C(C(c3ccncc3)O2)C(c2ccc(Br)cc2)n2ncnc2N1 (stereo not given) | – | 13% (inactive) |
| CN(c1ccccc1)S(=O)(=O)c1ccc(C(=O)N2CCN(c3ccccc3Cl)CC2)cc1 | – | 14.1% (inactive) |
| O=c1[nH]c(CCl)nc2cc(-c3ccc(Cl)cc3)sc12 | – | 20.5% (inactive) |
| COC(=O)N/N=C/c1cn(CCCOc2ccc(C)cc2)c2ccccc12 | – | 47.4% (inactive) |
| OCC1OC(n2cnc3c(N4CCCC4)ncnc32)C(O)C1O (stereo not given) | – | 29.2% (inactive) |
| CCC(C)N1C(=O)S/C(=C/c2ccc(Sc3nc4ccccc4[nH]3)o2)C1=O (stereo not given) | – | 34.9% (inactive) |
| S=C(NCC1COc2ccccc2O1)Nc1ccc(Br)cc1 (stereo not given) | – | 30.5% (inactive) |
| OCCCNc1nccc(-c2cc(Nc3cccc(Cl)c3)ncn2)n1 | – | 22% (inactive) |
| Brc1ccc2nc(-c3ccccc3)c(Cc3ccccc3)n2c1 | – | 17.5% (inactive) |
| O=C(NC1=CC(=O)c2ccccc2C1=O)c1ccccc1 | 16.4 µM (active) | – |
| COc1cccc(CNc2nc(NCc3ccccc3OC)nc3ccsc23)c1 | – | 13.8% (inactive) |
